“And” between values parts separate entries of the source, which are not always exact repeats. Equal values may be shown once. Compounds without any hit were thinned out: in the full panel of roughly 79,000, 15% have a hit. The source holds several records for some structures; these can differ, active in one and inactive in another. The source made the active and inactive calls. Rule as the data show it: active = growth inhibition above about 70%; inactive = the rest. *1 amine or outer side, *2 acyl side, *3 side chain or, on linkers, in order; H or OH if unused. Where a SMILES comes first, the peptide text is derived from it. [ ]: non-standard residue; d: D form. X2 = CC[C@H](C)[C@H](OC(=O)[C@@H](C)[C@@H](CC)N[*:1])C(=O)[*:2]; X3 = C[C@H](N[*:1])C(=O)C(C)(C)C(=O)[*:2]; NMeY = CN[C@@H](Cc1ccc(O)cc1)C(=O)O; NMeL = CN[C@@H](CC(C)C)C(=O)O; NMeV = CN[C@H](C(=O)O)C(C)C
How the values were obtained:
[1] = NCI Yeast Anticancer Drug Screen. Data for the rad50 strain (AID 155);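 also: 0% = growth of vehicle-only cultures of the same strain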; settings: S. cerevisiae rad50 strain growth inhibition, stronger effect = higher value
Method in brief: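 Genetically altered yeast (DNA repair pathway); compound treatment; growth inhibition vs vehicle ctrl.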

[2] = NCI Yeast Anticancer Drug Screen. Data for the mec2-1 strain (AID 157); settings: S. cerevisiae mec2-1 strain, stronger effect = higher value
Method in brief: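 mec2-1 yeast strain, carrying an alteration in DNA damage repair or cell cycle control, was exposed to compounds; growth inhibition was measured relative to vehicle-treated controls.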

[3] = NCI Yeast Anticancer Drug Screen. Data for the sgs1 mgt1 strain (AID 161);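 also: 0% = growth of cultures given vehicle only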; settings: S. cerevisiae sgs1 mgt1 strain, stronger effect = higher value
Method in brief: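 Compounds are added to genetically altered yeast, and growth is compared with cultures given vehicle alone to give percent inhibition.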

[4] = NCI Yeast Anticancer Drug Screen. Data for the cln2 rad14 strain (AID 165);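 also: 0% = growth equal to vehicle treated cultures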; settings: S. cerevisiae cln2 rad14 strain, stronger effect = higher value
Method in brief: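 Yeast carrying cln2 and rad14 alterations (cell cycle control and DNA damage repair) were exposed to compounds. Growth inhibition was measured against vehicle-treated controls.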

[5] = NCI Yeast Anticancer Drug Screen. Data for the bub3 strain (AID 167); settings: S. cerevisiae bub3 mutant strain, stronger effect = higher value
Method in brief: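 Yeast carrying a defined mutation is treated with each compound, and growth is compared with that of vehicle-exposed cells to give inhibition.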

[6] = NCI Yeast Anticancer Drug Screen. Data for the mlh1 rad18 strain (AID 175); settings: S. cerevisiae mlh1 rad18 strain growth inhibition, stronger effect = higher value
Method in brief: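 Growth inhibition of the yeast strain was measured after compound exposure and expressed relative to vehicle-treated controls. The strain carries defined defects in DNA damage repair.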

[7] = at 5.0 µM (retest, dose inferred, filed as 0.5)
[8] = at 50.0 µM (retest, dose inferred, filed as 5.0)

SMILES	growth inhibition [1, 7]	growth inhibition [1, 8]	growth inhibition ([1]; at 50.0 µM)	growth inhibition [2, 7]	growth inhibition [2, 8]	growth inhibition ([2]; at 50.0 µM)	growth inhibition [3, 7]	growth inhibition [3, 8]	growth inhibition ([3]; at 50.0 µM)	growth inhibition [4, 7]	growth inhibition [4, 8]	growth inhibition ([4]; at 50.0 µM)	growth inhibition [5, 7]	growth inhibition [5, 8]	growth inhibition ([5]; at 50.0 µM)	growth inhibition [6, 7]	growth inhibition [6, 8]	growth inhibition ([6]; at 50.0 µM)
CC[C@H](C)[C@@H]1OC(=O)[C@@H](C)[C@@H](CC)NC(=O)[C@H](C)NC(=O)C(C)(C)C(=O)[C@H](C)NC(=O)[C@H](Cc2ccc(OC)cc2)N(C)C(=O)[C@H](C(C)C)N(C)C(=O)CNC(=O)[C@H](CC(C)C)N(C)C(=O)CNC1=O (cyclo(A[X2]G[NMeL]G[NMeV][NMeY](Me)[X3]))	99% (active)	99% (active)	92% (active)	99% (active)	99% (active)	94% (active)	99% (active)	99% (active)	93% (active)	98% (active)	98% (active)	91% (active)	99% (active)	98% (active)	92.7% (active)	96% (active)	97% (active)	90.2% (active)
O=P(c1ccccc1)(c1ccccc1)c1ccccc1.O=P(c1ccccc1)(c1ccccc1)c1ccccc1.S=C=[N][Sn]([N]=C=S)([N]=C=S)[c]1ccccc1	58% (inactive)	98% (active)	99.5% (active)	21% (inactive)	99% (active)	99.5% (active)	62% (inactive)	99% (active)	99% (active)	-2% (inactive)	98% (active)	97.8% (active)	-2% (inactive)	99% (active)	99.2% (active)	72% (active)	99% (active)	97.7% (active)
CC(=O)OC1CCC2(C)C(CCC3C4=CCC(C5=CC(=O)OC5)C4(C)CCC32)C1 (stereo unspecified)	3% (inactive)	-33% (inactive)	82.8% (active)	-1% (inactive)	14% (inactive)	81.8% (active)	5% (inactive)	55% (inactive)	91.3% (active)	12% (inactive)	11% (inactive)	65.3% (inactive)	0% (inactive)	4% (inactive)	67.5% (inactive)	3% (inactive)	-8% (inactive)	77.8% (active)
Nc1ccc2cc(Br)ccc2c1	-11% (inactive)	26% (inactive)	75.5% (active)	-2% (inactive)	10% (inactive)	30.6% (inactive)	-10% (inactive)	11% (inactive)	46.6% (inactive)	-31% (inactive)	-9% (inactive)	31.1% (inactive)	-8% (inactive)	14% (inactive)	45.9% (inactive)	-16% (inactive)	20% (inactive)	57.4% (inactive)
c1ccc(-c2ccccn2)nc1	-4% (inactive) and 2% (inactive)	76% (active) and 90% (active)	79.8% (active) and 81.1% (active)	0% (inactive) and 1% (inactive)	53% (inactive) and 61% (inactive)	70.9% (active) and 55.6% (inactive)	8% (inactive) and -2% (inactive)	74% (active) and 75% (active)	66% (inactive) and 77.8% (active)	4% (inactive) and -5% (inactive)	61% (inactive) and 51% (inactive)	29.1% (inactive) and 21.4% (inactive)	-23% (inactive) and 0% (inactive)	87% (active) and 86% (active)	82.5% (active) and 64.2% (inactive)	-3% (inactive) and 2% (inactive)	85% (active) and 84% (active)	68% (inactive) and 75.9% (active)
OC(c1cc2c(c3ccccc13)CCCC2)C1CCCCN1 (stereo unspecified)	-4% (inactive)	17% (inactive)	64.5% (inactive)	-1% (inactive)	12% (inactive)	42.4% (inactive)	3% (inactive)	47% (inactive)	68% (inactive)	1% (inactive)	21% (inactive)	79.7% (active)	0% (inactive)	18% (inactive)	59% (inactive)	0% (inactive)	41% (inactive)	95.5% (active)
CN(Cc1ccccc1)CC(O)c1ccc(Cl)cc1 (stereo unspecified)	-4% (inactive)	38% (inactive)	57.5% (inactive)	-1% (inactive)	23% (inactive)	0.75% (inactive)	2% (inactive)	44% (inactive)	58.6% (inactive)	3% (inactive)	25% (inactive)	48.5% (inactive)	2% (inactive)	41% (inactive)	60.5% (inactive)	4% (inactive)	34% (inactive)	34.5% (inactive)
S=P(S)(Oc1ccccc1)Oc1ccccc1	-10% (inactive)	25% (inactive)	56% (inactive)	-18% (inactive)	18% (inactive)	77.7% (active)	1% (inactive)	17% (inactive)	40.4% (inactive)	-11% (inactive)	20% (inactive)	92.9% (active)	-4% (inactive)	38% (inactive)	75.2% (active)	-12% (inactive)	10% (inactive)	90.2% (active)
c1ccc(CCNCc2ccccc2)cc1	-2% (inactive)	3% (inactive)	-2.35% (inactive) and 6.05% (inactive)	-2% (inactive)	2% (inactive)	6.45% (inactive) and 3.8% (inactive)	-4% (inactive)	0% (inactive)	-7.05% (inactive) and -3.9% (inactive)	0% (inactive)	4% (inactive)	54% (inactive) and -3.45% (inactive)	5% (inactive)	4% (inactive)	-7.5% (inactive) and 16.1% (inactive)	3% (inactive)	6% (inactive)	0.4% (inactive) and 3.2% (inactive)
C=Cc1c2ccccc2cc2ccccc12	44% (inactive)	82% (active)	86.2% (active)	42% (inactive)	82% (active)	75.2% (active)	26% (inactive)	31% (inactive)	83.3% (active)	44% (inactive)	60% (inactive)	77% (active)	50% (inactive)	36% (inactive)	81.2% (active)	34% (inactive)	74% (active)	75% (active)
[Se]c1ncnc2nc[nH]c12	21% (inactive)	57% (inactive)	57.9% (inactive)	15% (inactive)	37% (inactive)	38.7% (inactive)	13% (inactive)	41% (inactive)	37.9% (inactive)	11% (inactive)	23% (inactive)	2.25% (inactive)	-2% (inactive)	60% (inactive)	39.2% (inactive)	17% (inactive)	68% (inactive)	84.2% (active)
CCCCCCCCCCCCN1CC1	-26% (inactive)	26% (inactive)	91% (active)	-38% (inactive)	-7% (inactive)	68% (inactive)	-10% (inactive)	47% (inactive)	58.5% (inactive)	-23% (inactive)	-2% (inactive)	59.5% (inactive)	1% (inactive)	44% (inactive)	82% (active)	-70% (inactive)	-17% (inactive)	67.1% (inactive)
CCCOc1ccc(/C=C/[N+](=O)[O-])cc1	11% (inactive)	17% (inactive)	52.3% (inactive)	-1% (inactive)	17% (inactive)	96.3% (active)	-1% (inactive)	11% (inactive)	50.9% (inactive)	1% (inactive)	20% (inactive)	93.5% (active)	-1% (inactive)	13% (inactive)	37% (inactive)	3% (inactive)	11% (inactive)	36% (inactive)
CN(C)C(=[Se])[Se]C(=[Se])N(C)C	95% (active)	91% (active)	95.8% (active)	96% (active)	93% (active)	96% (active)	93% (active)	92% (active)	95.5% (active)	84% (active)	90% (active)	91% (active)	93% (active)	92% (active)	95.8% (active)	96% (active)	91% (active)	96.3% (active)
BrCc1ccc2ncccc2c1	5% (inactive)	98% (active)	98.5% (active)	4% (inactive)	99% (active)	98.9% (active)	6% (inactive)	98% (active)	99% (active)	11% (inactive)	99% (active)	98.5% (active)	3% (inactive)	99% (active)	99% (active)	1% (inactive)	99% (active)	98.5% (active)
N=P(c1ccccc1)(c1ccccc1)c1ccccc1.[O]=[Cr](=[O])([OH])[O][Cr](=[O])(=[O])[OH]	9% (inactive)	80% (active)	71.3% (active)	5% (inactive)	76% (active)	26.4% (inactive)	16% (inactive)	91% (active)	37.3% (inactive)	-4% (inactive)	50% (inactive)	8.95% (inactive)	-4% (inactive)	81% (active)	11.2% (inactive)	4% (inactive)	57% (inactive)	53.2% (inactive)
CCC(=O)C(CCN1CCC2(CCCc3ccccc32)CC1)(c1ccccc1)c1ccccc1	-2% (inactive)	89% (active)	98.4% (active)	-5% (inactive)	93% (active)	94.2% (active)	3% (inactive)	93% (active)	97.8% (active)	-11% (inactive)	87% (active)	87.2% (active)	-2% (inactive)	91% (active)	94.2% (active)	3% (inactive)	92% (active)	97.3% (active)

Reference: PubChem BioAssay (NCI)
